From PubChem BioAssay (NCATS) come the findings set out here.

Assay in all cases: Primary qHTS to identify gynecologic anti-cancer compounds using libraries of approved drugs and bioactive compounds (AID 1345084); further: nearly all actives have a fitted effect of over 55% in size
Common to all, as to conditions: Gynecologic cancer cell panel viability, ATPlite luminescence, 48 h; series mostly up to 57.5 µM
A general note: In qHTS, concentration-response curves come from the screen itself.

The test system of one assay is SKOV3. In outline: (§1)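 Cell viability after 48 h drug treatment, ATPlite luminescence readout; five doses.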
The test system of the next assay is Tov-21-G. In outline: as §1
Another assay deals with Tov112D. In outline:
as §1

Molecules are shown by their SMILES. Results filed as inconclusive are left out. A number with no mark means an inactive call. Calls of active or inactive are those of the source. The call rests on the fitted dose curve; in most records, active means well fitted cell-killing curve with a large enough effect; inconclusive means small, poorly fitted or top-dose-only effect, or effect the other way; inactive means flat fitted curve, though single readings scatter.
On the % scale 0 is the no-effect control and ±100 the full control effect; potency means the concentration at half of the fitted maximal effect.

Consider `C=CCn1c(=O)c2cnc(Nc3ccc(N4CCN(C)CC4)cc3)nc2n1-c1cccc(C(C)(C)O)n1`, for which the Potency was 0.447 µM (active) in the assay on SKOV3, 0.631 µM (active) in the assay with Tov-21-G and 2 µM (active) in the assay on Tov112D.
With `CCCCOc1c(C(=O)c2c(F)cc(C)cc2F)cnc2n[nH]cc12`, the Potency result in the assay with SKOV3 was “inactive”.
As for `COc1cc(Nc2ncc(F)c(Nc3ccc4c(n3)N(COP(=O)(O)O)C(=O)C(C)(C)O4)n2)cc(OC)c1OC`, the values for the Potency in the assay with SKOV3 and in the assay with Tov-21-G were 10 µM (active) and 14.1 µM (active), respectively.
On to `COc1cc2c(Oc3ccc(-c4cnc(Nc5ccc(F)cc5)n(C)c4=O)cc3F)ccnc2cc1OCCCN1CCOCC1`, for which the Potency entry in the assay with SKOV3 is “inactive”.
On to `CC(C)Nc1cc(C(F)(F)F)cc2nc(NC(=O)c3cccnc3)nn12`, for which the Potency entry with SKOV3 and in the assay on Tov-21-G was “inactive” in each case.
Consider `COc1ccc(-n2nc(C(N)=O)c3c2C(=O)N(c2ccc(N4CCCCC4=O)cc2)CC3)cc1`, for which the Potency result in the assay on SKOV3, in the assay with Tov-21-G and with Tov112D was “inactive” throughout.
Regarding `CNC(=O)c1ccc(-c2cnc3ncc(Cc4ccc5ncccc5c4)n3n2)cc1F`, the Potency result with SKOV3, in the assay on Tov-21-G and in the assay on Tov112D was “inactive” in each case.
On to `COc1ccc(-c2cc3c(C)nc(N)nc3n(C3CCC(OCCO)CC3)c2=O)cn1` (stereo not drawn), for which the Potency with SKOV3 was 1.26 µM (active); in the assay with Tov-21-G it was 6.31 µM (active).
`CC(C)c1noc(N2CCC(COc3ccc(-c4ccc(S(C)(=O)=O)cc4)nc3)CC2)n1`: the Potency result in the assay on SKOV3, in the assay on Tov-21-G and with Tov112D was “inactive” each time.
As to `CNC(=O)c1ccc(N2C(=S)N(c3cnc(C#N)c(C(F)(F)F)c3)C(=O)C23CCC3)cc1F`, the Potency result with SKOV3, in the assay with Tov-21-G and in the assay with Tov112D was “inactive” throughout.
With `Cc1cc(Nc2ncnc3ccc(-c4ccc(CNCCS(C)(=O)=O)o4)cc23)ccc1Oc1ccn2ncnc2c1`, the Potency result with SKOV3, with Tov-21-G and in the assay on Tov112D was “inactive” each time.
`C=CC(=O)Nc1cccc(Oc2nc(Nc3ccc(N4CCN(C)CC4)cc3OC)ncc2Cl)c1`: the Potency in the assay on SKOV3 was 15.8 µM (active).
Consider `Clc1ccc2ncc(-c3cccc(NC4CNC4)n3)n2c1`, for which the Potency entry in the assay on SKOV3, in the assay with Tov-21-G and with Tov112D was “inactive” each time.
In the case of `Cc1c(CN2CCN(S(C)(=O)=O)CC2)sc2c(N3CCOCC3)nc(-c3cnc(N)nc3)nc12`, the Potency is 0.562 µM (active) with SKOV3 and 2 µM (active) with Tov-21-G.
As to `CCCn1c(=O)c2[nH]c(-c3cnn(Cc4cccc(C(F)(F)F)c4)c3)nc2n(CC)c1=O`, the Potency entry with SKOV3, in the assay with Tov-21-G and in the assay with Tov112D was “inactive” throughout.
Regarding `CCOc1ccccc1OCCNC(C)Cc1ccc(OC)c(S(N)(=O)=O)c1` (stereo not drawn), the Potency entry in the assay with SKOV3, in the assay with Tov-21-G and in the assay on Tov112D was “inactive” in each case.
With `Cc1ccc(C(=O)Nc2cccc(C(F)(F)F)c2)cc1-c1ccc2nc(NCCN3CCOCC3)ncc2c1`, the Potency in the assay with SKOV3 is 15.8 µM (active); with Tov-21-G it was 14.1 µM (active).
`CC(=O)Nc1nc(C)c(-c2ccc(Cl)c(S(=O)(=O)NCCO)c2)s1`: the Potency in the assay with SKOV3 is 11.2 µM (active).
On the same count and under the same terms, under `Nc1cccc(-c2cc3c(Oc4cccc(O)c4)ncnc3[nH]2)c1` stands 3.98 µM (active); under `O=C(Nc1nc2cccc(-c3ccc(CN4CCS(=O)(=O)CC4)cc3)n2n1)C1CC1`, “inactive”.
For `Cc1ccc(NC(=O)C2(c3ccc4c(c3)OC(F)(F)O4)CC2)nc1-c1cccc(C(=O)O)c1`, the Potency entry in the assay on SKOV3, in the assay on Tov-21-G and in the assay with Tov112D was “inactive” in each case.
For `CNc1nccc(-c2cccnc2Oc2cc(C(=O)Nc3cccc(C(F)(F)F)c3)ccc2C)n1`, the Potency in the assay on SKOV3 and with Tov-21-G was 28.2 µM (active) throughout.
As for `CC(O)C1C(=O)N2C(C(=O)O)=C(SC3CNC(C(=O)N(C)C)C3)C(C)C12` (stereo not drawn), the Potency entry in the assay on SKOV3, in the assay with Tov-21-G and with Tov112D was “inactive” each time.
As for `Clc1cccc(-c2nnnn2Cc2cccnc2)c1Cl`, the Potency result in the assay on SKOV3, in the assay on Tov-21-G and in the assay on Tov112D was “inactive” each time.
Regarding `CCCNC(=O)Nc1ccc(Oc2ncnc3cc(OC)c(OC)cc23)cc1Cl`, the Potency entry with SKOV3, in the assay on Tov-21-G and with Tov112D was “inactive” each time.
Consider `COc1ccc2c(c1)CC[C@@H](CN(C)CC(=O)O)[C@H]2c1ccccc1`, for which the Potency entry in the assay with SKOV3, in the assay on Tov-21-G and in the assay on Tov112D was “inactive” throughout.
For the compound `CC(=O)c1c(C)c2cnc(Nc3ccc(N4CCNCC4)cn3)nc2n(C2CCCC2)c1=O`, the activity change, negative = cytotoxicity is 4.84% [at 6.55 µM] in the assay on SKOV3, -13.1% [at 6.55 µM] in the assay with Tov-21-G and -4.97% [at 6.55 µM] in the assay with Tov112D.
Turning to `COC(=O)Nc1ccc(-c2nc(N3CCOCC3)c3cnn(C4CCN(Cc5cccnc5)CC4)c3n2)cc1`, the Potency in the assay with SKOV3 was 2 µM (active); in the assay with Tov-21-G it was 2.82 µM (active).
Turning to `OCc1ccc(-c2ccc(-c3ccc(CO)s3)o2)s1`, the Potency in the assay with SKOV3 was 12.6 µM (active). The Potency result with Tov-21-G was “inactive”.
For the compound `Cn1cc(-c2[nH]c3cc(NC(=O)[C@H](N)C4CCCCC4)cc4c3c2C=NNC4=O)cn1`, the results for the Potency in the assay on SKOV3 and in the assay on Tov-21-G were 7.08 µM (active) and 10 µM (active), respectively.
For `CCCCCCCCCC(=O)N[C@@H](Cc1c[nH]c2ccccc12)C(=O)N[C@H](CC(N)=O)C(=O)N[C@@H](CC(=O)O)C(=O)N[C@@H]1C(=O)NCC(=O)N[C@@H](CCCN)C(=O)N[C@@H](CC(=O)O)C(=O)N[C@H](C)C(=O)N[C@@H](CC(=O)O)C(=O)NCC(=O)N[C@H](CO)C(=O)N[C@@H]([C@@H](C)CC(=O)O)C(=O)N[C@@H](CC(=O)c2ccccc2N)C(=O)O[C@@H]1C`, the Potency result in the assay with SKOV3, with Tov-21-G and in the assay with Tov112D was “inactive” in each case.
With `Cc1nc(N)ncc1-c1nc(N2CCOCC2)c2sc(C(C)(C)O)cc2n1`, the Potency with SKOV3 was 2.82 µM (active); in the assay on Tov-21-G, 7.94 µM (active).
As for `Cc1cn2cc(C(=O)N(C)CCO)cc(N[C@@H]3CCOc4cccc(C)c43)c2n1`, the Potency entry with SKOV3, in the assay with Tov-21-G and in the assay with Tov112D was “inactive” in each case.
Turning to `O=C(O)Cn1nnc(-c2cc(N3CCC(Oc4cc(F)ccc4Br)CC3)no2)n1`, the Potency entry with SKOV3, in the assay with Tov-21-G and with Tov112D was “inactive” each time.
With `N#Cc1c(O)c2c(-c3ccc(-c4ccccc4O)cc3)csc2[nH]c1=O`, the Potency entry in the assay with SKOV3, with Tov-21-G and in the assay on Tov112D was “inactive” in each case.
For `CCCCCN(CCC12CC3CC(CC(C3)C1)C2)C(=O)NCCCc1ccncc1`, the Potency result with SKOV3, in the assay with Tov-21-G and in the assay on Tov112D was “inactive” each time.
Consider `NC(=O)c1cccc2cn(-c3ccc([C@@H]4CCCNC4)cc3)nc12`, for which the Potency result with SKOV3 and in the assay with Tov-21-G was “inactive” in each case.
